High-throughput results as filed in PubChem BioAssay.
Most compounds without a hit are left out; they make up all but 3.9% or so of the library.
HIF-2a inh = blocks HIF-2a reporter activity; 786-0 RCC cells HIF-2a reporter, luciferase luminescence, overnight; inhibition, % at 18.8 µM; 360,000 compounds, 0.72% hits; AID 624352;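 active means inhibition of the luminescence signal of 40% or more relative to plate controls, in a single-dose primary screen at 18.75 µM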
TROY NFkB inh = inhibitors of TROY-dependent NF-kB signaling. Q293 LMP1-TROYcd NF-kB luciferase reporter, 4 h. inhibition, % at 10 µM. 360,000 compounds, 0.98% hits. AID 1347056;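 active means compounds whose plate-normalised and pattern-corrected inhibition of the luciferase reporter signal at the single screening dose is 50% or more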
TWEAK-Fn14 inh = blocks TWEAK-Fn14 interaction in a reporter cell assay; TWEAK-stimulated Fn14 reporter cells, luciferase luminescence, 8 h; inhibition, % at 10 µM; 360,000 compounds, 2% hits; in the data active means inhibition above about 50%
aSyn UTR inh = 5' untranslated region of α-synuclein, MLPCN primary screen; 300,000 compounds, 0.82% hits; alpha-synuclein 5'UTR reporter, inhibitor activity; inhibition, % (tested at 7.5 µM); in the data active means inhibition above about 60%;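 further: H4 neuroglioblastoma cells stably carrying SNCA 5'UTR luciferase fusion; 0% = DMSO wells and 100% = positive control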
TRAIL sens C8 = sensitizes caspase-8 expressing cells to TRAIL; 360,000 compounds, 1% hits; NB7+C8 cells + TRAIL, ATPlite viability luminescence; inhibition (viability loss, TRAIL sensitization), % at 10 µM;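 active means compounds causing at least 50% loss of cell viability in the single-dose screen, relative to plate controls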
HSP90 refold inh = inhibitors of HSP90 luciferase refolding in rabbit reticulocyte lysate | 290,000 compounds, 0.91% hits | luciferase refolding luminescence, 3 h | inhibition, % at 5.6 µM;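 active means inhibition above the screen-wide mean plus 3 SD, computed separately per campaign, cut at about 16% in these data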;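 further: 0% = DMSO wells and 100% = 60 µM geldanamycin wells; inhibitors lower the luminescence because luciferase stays unfolded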
An asterisk follows results filed as active.

What do the screens show for `CC[N+]1=C(C)C(C)(C)c2cc(C)ccc21`?
HIF-2a inh: -3; TROY NFkB inh: 24; TWEAK-Fn14 inh: 69*; aSyn UTR inh: -7; TRAIL sens C8: 19; HSP90 refold inh: 4

Results for COc1ccccc1NCCC(=O)OCC(=O)Nc1cc([N+](=O)[O-])ccc1F ?
HIF-2a inh: 9; TROY NFkB inh: -6; TWEAK-Fn14 inh: -15; TRAIL sens C8: -11

Results for CC1(C)CCN2CCC(C)(C)c3c(O)ccc1c32 ?
HIF-2a inh: 15; TROY NFkB inh: 47; TWEAK-Fn14 inh: 64*; aSyn UTR inh: 23; TRAIL sens C8: 46; HSP90 refold inh: 8

Results for Cc1c(C(=O)O)cccc1-n1c(C)cc(/C=N/Nc2ccc([N+](=O)[O-])cn2)c1C ?
HIF-2a inh: -68; TROY NFkB inh: -72; TWEAK-Fn14 inh: -24; aSyn UTR inh: -57; TRAIL sens C8: -17; HSP90 refold inh: -2

Results for O=C1CCCCCN1C(=O)c1ccccc1 ?
HIF-2a inh: -2; TROY NFkB inh: 6; TWEAK-Fn14 inh: 11; TRAIL sens C8: -1

Results for CC(C)(C)n1nnnc1C(c1ccc(Cl)cc1)N1CCCc2ccccc21 (stereo not drawn) ?
HIF-2a inh: 11; TROY NFkB inh: -4; TWEAK-Fn14 inh: 14; aSyn UTR inh: 9; TRAIL sens C8: 0; HSP90 refold inh: -2

Results for Cc1ccc(C(=O)O/N=C(\N)c2ccc(Br)cc2)cc1 ?
HIF-2a inh: -253; TROY NFkB inh: -9; TWEAK-Fn14 inh: 3; aSyn UTR inh: -215; TRAIL sens C8: 81*; HSP90 refold inh: 2

Results for O=c1oc2ccccc2cc1-c1csc(NN=C2CCCCC2)n1 ?
HIF-2a inh: -188; TROY NFkB inh: 17; TWEAK-Fn14 inh: 31; aSyn UTR inh: -122; TRAIL sens C8: 11; HSP90 refold inh: -4

What do the screens show for `CSc1ccc(C2NN=C(c3ccccc3)S2)cc1` (stereo not drawn)?
HIF-2a inh: -85; TROY NFkB inh: 51*; TWEAK-Fn14 inh: 77*; aSyn UTR inh: 68*; TRAIL sens C8: 84*

What do the screens show for `CCN1CCN(C(=S)Nc2ccc3nc(N4CCN(CC)CC4)cc(C)c3c2)CC1`?
HIF-2a inh: 27; TROY NFkB inh: 13; TWEAK-Fn14 inh: -15; aSyn UTR inh: -20; TRAIL sens C8: 7; HSP90 refold inh: -4

Results for CCCn1nc(C(=O)Nc2cc(OCC)c(N3CCOCC3)cc2OCC)c2ccccc2c1=O ?
HIF-2a inh: -21; TROY NFkB inh: 0; TWEAK-Fn14 inh: 19; TRAIL sens C8: 19

Results for CCC1C/C(=C\c2cccnc2)C(=O)/C(=C/c2cccnc2)C1 (stereo not drawn) ?
HIF-2a inh: 92*; TROY NFkB inh: 59*; TWEAK-Fn14 inh: 105*; TRAIL sens C8: 19; HSP90 refold inh: 9

How did O=C(N/N=C/c1coc2ccccc2c1=O)c1ccccc1Br do in these assays?
HIF-2a inh: 14; TROY NFkB inh: 21; TWEAK-Fn14 inh: 58*; aSyn UTR inh: -5; TRAIL sens C8: -2; HSP90 refold inh: -3

Results for Cc1c(C)n(CC(O)CSc2ccccc2)c2ccccc12 (stereo not drawn) ?
HIF-2a inh: 9; TROY NFkB inh: -7; TWEAK-Fn14 inh: -8; TRAIL sens C8: -4

How did Cc1ccc2c(c1)C1(OCCCO1)C(=O)N2CC(=O)NN do in these assays?
HIF-2a inh: 20; TROY NFkB inh: -10; TWEAK-Fn14 inh: 94*; aSyn UTR inh: 22; TRAIL sens C8: 20

How did CC1(C)Cc2[nH]c(=O)c(C#N)cc2CS1 do in these assays?
HIF-2a inh: 11; TROY NFkB inh: 8; TWEAK-Fn14 inh: -5; aSyn UTR inh: -10; TRAIL sens C8: -5; HSP90 refold inh: 0

Results for Oc1c(Cl)cc(Cl)cc1C=Nc1ccc2c(c1)OCCO2 ?
HIF-2a inh: 16; TROY NFkB inh: 63*; TWEAK-Fn14 inh: 75*; aSyn UTR inh: -63; TRAIL sens C8: -3; HSP90 refold inh: 7

How did CN(C)CCCN(C(=O)CCOc1ccccc1)c1nc2ccc(F)cc2s1 do in these assays?
HIF-2a inh: 6; TROY NFkB inh: 33; TWEAK-Fn14 inh: 61*; TRAIL sens C8: 6; HSP90 refold inh: -2

Results for Cc1ccc(S(=O)(=O)Nc2cc(-c3nn(C)c(=O)c4ccccc34)ccc2N2CCOCC2)cc1 ?
HIF-2a inh: 14; TROY NFkB inh: 28; TWEAK-Fn14 inh: 43; aSyn UTR inh: 78*; TRAIL sens C8: 6; HSP90 refold inh: -1
